Assay results reported in PubChem BioAssay (NCATS).
Results filed as inconclusive are left out. Values without a mark were called inactive. Calls come from the whole dose curve; as a rule, active = well fitted cell-killing curve with a large enough effect; inconclusive = small, poorly fitted or top-dose-only effect; inactive = no such curve, though single readings can be large or run the other way.

experiment: qHTS of pediatric cancer cell lines to identify multiple opportunities for drug repurposing: Primary screen for Rh41 cells (AID 1347108); conditions: Rh41 rhabdomyosarcoma viability, CellTiter-Glo luminescence, 48 h; series mostly up to 46 µM; activity change, negative = cytotoxic: at the top concentration;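 note: luminescence drop marks cytotoxic hits; nearly all actives have a fitted effect of over 70% in size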
How it was run: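 Luminescence from CellTiter-Glo served as readout of metabolically active cells after 48 h compound exposure. Titrations: MIPE 11-point, from 0.78 nM; NPC 8-point, from 0.59 nM (final). Concentration-response curves came straight from the primary screen.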

Row | Compound | activity change, negative = cytotoxic
1 | CN=C(NC#N)NCCSCc1csc(N=C(N)N)n1 | 24.5%
2 | CCN(CC)C(=O)N1CCN(C)CC1 | 16.5%
3 | Cc1c(N(C)CS(=O)(=O)O)c(=O)n(-c2ccccc2)n1C | 29.2%
4 | CC1=C(C(=O)O)N2C(=O)[C@@H](NC(=O)[C@H](N)c3ccc(O)cc3)[C@H]2SC1 | 4.82%
5 | COc1c2occc2c(OC)c2c(=O)cc(C)oc12 | 37.5%
6 | O=c1ccc2ccccc2o1 | 18.3%
7 | NC(CS)C(=O)O (stereo unspecified) | 31.9%
8 | CCOC(=O)OC(C)OC1=C(C(=O)Nc2ccccn2)N(C)S(=O)(=O)c2ccccc21 (stereo unspecified) | 19%
9 | NC(=O)c1cc[n+](CC2=C(C(=O)[O-])N3C(=O)[C@@H](NC(=O)Cc4cccs4)[C@H]3SC2)cc1 | 17.2%
10 | COc1cccc(OC)c1C(=O)N[C@@H]1C(=O)N2[C@@H]1SC(C)(C)[C@@H]2C(=O)O | 27.5%
11 | CN1CCC(=C2c3ccccc3Sc3ccccc32)CC1 | -2.71%
12 | Nc1ccc(/C=C/c2ccc(N)cc2S(=O)(=O)O)c(S(=O)(=O)O)c1 | 37.3% [at 0.597 µM]
13 | OCc1ccccc1O | 32.2%
14 | CCN1CCC[C@H]1CNC(=O)c1c(OC)ccc(Br)c1OC | 4.37%
15 | CN1C(CCl)Nc2cc(Cl)c(S(N)(=O)=O)cc2S1(=O)=O (stereo unspecified) | 19.8%
16 | Clc1ccc2c(c1)CCc1cccnc1C2=C1CCNCC1 | -7.8%
17 | O=S1(=O)c2cccc3cccc(c23)N1CCCN1CCN(c2ccc(F)cc2)CC1 | 0.131%
18 | COC(=O)CCc1ccc(OCC(O)CNC(C)C)cc1 (stereo unspecified) | 11.4%

Row | Compound | activity change, negative = cytotoxic
19 | COc1cc(C(=S)N2CCOCC2)cc(OC)c1OC | 16.1%
20 | Cc1c(F)c(N2CCNC(C)C2)cc2c1c(=O)c(C(=O)O)cn2C1CC1 (stereo unspecified) | 25.9%
21 | CCCCOc1ccc(OCCCN2CCOCC2)cc1 | 9.86%
22 | CCOc1ccc(NC(=O)CC(C)O)cc1 (stereo unspecified) | -3.7%
23 | CC[N+](CC)(CCNC(=O)C(=O)NCC[N+](CC)(CC)Cc1ccccc1Cl)Cc1ccccc1Cl | 4.51%
24 | NCCc1ccn[nH]1 | 20.4%
25 | O=c1[nH]c(=O)n([C@H]2CCCO2)cc1F | 6.43%
26 | CCCCN1CCCC1C(=O)Nc1c(C)cc(C)cc1C (stereo unspecified) | 11.2%
27 | CCN(CCCCOC(=O)c1ccc(OC)c(OC)c1)C(C)Cc1ccc(OC)cc1 (stereo unspecified) | 11.7%
28 | CC(C)N=C(N)/N=C(\N)Nc1ccc(Cl)cc1 | -3.29%
29 | O=C(OCCOCCO)c1ccccc1Nc1cccc(C(F)(F)F)c1 | 11%
30 | CC1(C)O[C@@H]2[C@@H](CO[C@@]3(COS(N)(=O)=O)OC(C)(C)O[C@@H]23)O1 | 37.1%
31 | CN1CCC[C@@H]1c1cccnc1 | 9.45%
32 | Cc1onc(-c2c(Cl)cccc2Cl)c1C(=O)N[C@@H]1C(=O)N2[C@@H]1SC(C)(C)[C@@H]2C(=O)O | 17.3%
33 | Cc1cc2c(cc1CC(=O)c1sccc1S(=O)(=O)Nc1onc(C)c1Cl)OCO2 | 17.8%
34 | Cc1cc(=O)n(-c2ccccc2)n1C | 6.92%
35 | CC(Cc1ccccc1)(NC(=O)CN)c1ccccc1 (stereo unspecified) | 26.3%
36 | CCN(CCCc1ccccc1)CCCc1ccccc1 | 13.5%
